Tests used:
Type in all cases: functional
[1] = molecular target: Solute carrier family 2, facilitated glucose transporter member 1 (Homo sapiens) (UniProt P11166); assay: ST_JUDE_LEISH: Cytotoxicity at 2uM final concentration against transgenic Leishmania Mexicana promastigotes LmGLUT1 that are glucose transport deficient and complemented with the human glucose transporter GLUT1. Activity is measured by DNA content using SYBR green in vitro
[2] = molecular target: Hexose transporter 1 (Plasmodium falciparum) (UniProt O97467); assay: ST_JUDE_LEISH: Cytotoxicity at 2uM final concentration against transgenic Leishmania Mexicana promastigotes LmPfHT that are glucose transport deficient and complemented with the Plasmodium falciparum hexose transporter. Activity is measured by DNA content using SYBR green in vitro
[3] = molecular target: Glucose transporter (Leishmania mexicana) (UniProt O61059); assay: ST_JUDE_LEISH: Cytotoxicity at 2uM final concentration against transgenic Leishmania Mexicana promastigotes LmGT2 that are glucose transport deficient and complemented with the L. Mexicana glucose transporter 2. Activity is measured by DNA content using SYBR green in vitro

Chain of Solute carrier family 2, facilitated glucose transporter member 1 (Homo sapiens) (P11166 whole entry): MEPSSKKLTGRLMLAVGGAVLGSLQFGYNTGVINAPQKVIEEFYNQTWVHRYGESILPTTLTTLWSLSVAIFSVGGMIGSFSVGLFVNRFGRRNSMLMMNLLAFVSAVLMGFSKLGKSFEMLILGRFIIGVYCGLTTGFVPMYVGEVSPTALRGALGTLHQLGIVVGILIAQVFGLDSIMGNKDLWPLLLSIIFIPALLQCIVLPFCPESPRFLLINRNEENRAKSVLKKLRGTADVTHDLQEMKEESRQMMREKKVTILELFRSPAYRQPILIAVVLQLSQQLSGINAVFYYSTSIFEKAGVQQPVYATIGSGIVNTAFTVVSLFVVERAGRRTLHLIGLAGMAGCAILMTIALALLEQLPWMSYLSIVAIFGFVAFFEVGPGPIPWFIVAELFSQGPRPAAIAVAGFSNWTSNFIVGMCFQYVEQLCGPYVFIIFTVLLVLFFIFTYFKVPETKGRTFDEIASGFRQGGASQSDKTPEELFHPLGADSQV

Compound | inhibition [1] | inhibition [2] | inhibition [3]
CCc1sc(-c2ccc(C(C)(C)C)cc2)nc1C(=O)NCCCN1CCCC1=O | -1.44% | -2.22% | -4.69%
N=C(N)CCN(Cc1ccccc1)c1ccc(Cl)cc1 | -1.51% | -1.28% | -1.35%
CC(C)N1CCN(c2ccc(OCCCN3CCN(c4cccc(Cl)c4Cl)CC3)c(C(F)(F)F)c2)CC1 | 2.24% | 1.13% | -0.82%
NCc1ccc(CNCc2cccc(-c3ccc(-c4nc5cc(C(F)(F)F)ccc5[nH]4)cc3)c2)cc1 | 2.92% | 1.34% | 0.8%
CN(CCNCc1ccc(-c2cccc(-c3nc4ccccc4[nH]3)c2)cc1)S(C)(=O)=O | 0.68% | 0.26% | 1.73%
Cc1cccc2c3c([nH]c12)C1(CCN(CCc2ccccc2)CC1)NC(C(=O)NCc1ccccc1)C3 (stereo unspecified) | 4.58% | 5.51% | 0.71%
CN(C)CCCOc1ccc(CN2CC[C@H](NC(=O)c3ccc(Cl)c(Cl)c3)C2)cc1Br | 3.8% | 0.94% | 0.53%
Cc1cc(Nc2ccccc2)nc(NCCOc2ccccc2)n1 | 5.53% | 8.42% | 2.95%
N#Cc1cc([N+](=O)[O-])ccc1-n1nc(-c2cccc(Cl)c2)n(CC2CCCO2)c1=S (stereo unspecified) | 2.07% | 1.3% | -4.52%
COc1ccc(CNC2Cc3ccccc3C2)cc1-c1ccc(S(=O)(=O)NCCN2CCCC2)s1 | 17.7% | 15.5% | 7.58%
CN(C)CCCNc1nccc(N(C)c2ccc(NC(=O)Nc3cc(C(F)(F)F)ccc3F)cc2)n1 | 1.93% | -0.78% | -0.59%
NCc1ccc(CNCc2ccc(-c3ccc(-c4nc5cc(F)ccc5[nH]4)cc3)cc2)cc1 | 10.3% | 5.39% | 5.05%
COc1ccc2nc(-c3ccccc3)cc(N/N=C/c3ccc([N+](=O)[O-])cc3)c2c1 | 6.36% | 6.3% | 2.43%
CC(=O)Oc1c(C2C=CCCC2)c(OC(C)=O)c2ccccc2c1OC(C)=O (stereo unspecified) | 1.04% | 3.27% | 1.98%
c1ccc(CCNCc2ccc(-c3cccc(-c4nc5ccccc5[nH]4)c3)cc2)nc1 | 3.95% | 3.7% | 3.79%
CCCCCCn1c(Sc2ccc(C#N)c([N+](=O)[O-])c2)nnc1-c1ccc(Cl)cc1 | 5.74% | 7.85% | 2.57%

Compound | inhibition [1] | inhibition [2] | inhibition [3]
CCN1CCN(CCCCNc2c3ccccc3nc3ccccc23)CC1 | 20.5% | 8.76% | 10.7%
Cc1cc(SC(C)(C)C)cc2c(Cl)c(C(N)=O)cnc12 | 89% | 93.7% | 85.8%
CC(C)N(Cc1ccc(-c2ccc(C(F)(F)F)cc2)cc1)C(=O)Cn1c(CCc2cccc(F)c2F)cc(=O)c2ccc(CCCN3CCCCC3)cc21 | 3.56% | 4.4% | 3.61%
O=C(Nc1ccncc1)c1cn(-c2ccccc2)nc1-c1cccs1 | 5.19% | 2.4% | 3.52%
Cc1ccc(-n2c(=O)c3cccnc3n2CC(=O)Nc2cccc(C)c2C)cc1 | 8.07% | 5.98% | 7.74%
O=C(Nc1ccc(Cl)cc1)NC1CCN(CCCCCNC(=O)C2CC2c2ccc(Cl)c(Cl)c2)CC1 (stereo unspecified) | 9.93% | 9.43% | 7.34%
O=C(Cc1ccc[n+]([O-])c1)Nc1cccc(-c2cccc(-c3nc4cc(C(F)(F)F)ccc4[nH]3)c2)c1 | 2.28% | -0.06% | 5.03%
COc1cc(F)c2nccc([C@@H](O)CN3CCC(NCc4ccc5c(n4)NC(=O)CS5)CC3)c2c1 | -0.92% | -1.04% | -1.38%
CN1CCN(c2ccc(Cl)cc2NC(=O)C2COc3ccccc3O2)CC1 (stereo unspecified) | 0.88% | 1.77% | -1.34%
CCS(=O)(=O)Nc1ccc2[nH]cc(C3CCN(CCC4CCN(C(=O)/C=C/c5ccc(Cl)c(Cl)c5)CC4)CC3)c2c1 | 2.73% | 4.42% | 1.91%
COc1ccc(C2C(C(=O)OC3CCCC3)=C(C)NC3=C2C(=O)CCC3)cc1Br (stereo unspecified) | 1.02% | -0.27% | 0.31%
CN1CCN(CC(=O)Nc2ccc(-c3cccc(-c4nc5cc(F)ccc5[nH]4)c3)cc2)CC1 | -0.65% | 0.74% | -1.87%
Cc1nc(C)c(-c2ccc(Oc3ccc(Cl)cc3Cl)cc2)c(O)c1Br | -1.34% | -0.13% | 0.66%
COc1cccc(C(C)(C)NC[C@@H](O)[C@H](Cc2ccccc2)NC(=O)c2cc(C3CCCC3)cc(N3CCCCS3(=O)=O)c2F)c1 | 0.16% | 2.15% | 1.09%
Cc1[nH]c(C)c(-c2ccc(OCCOc3ccc(C(F)(F)F)cn3)cc2)c(=O)c1Br | -0.58% | 1.5% | -1.93%
CC(Cc1ccc(NC(=O)c2ccc(CNCCc3ccccc3)cc2)cc1)NCCc1cccc(Cl)c1 (stereo unspecified) | 68.9% | 36% | 4.52%
